According to PubChem BioAssay AID1159580 (chemical genetic matrix, 2015):
Several values for one entry are separate records, joined by “and”; a condition that tells them apart may be missing. Identical values can stand only once. The campaign covered roughly 5,500 compounds. About 2,000 (36%) were called active. Roughly 18% stayed inconclusive and do not appear here. No stated cut-off is given here; in the data, active means normalized growth mostly below about 0.91 (no sharp cut-off); inconclusive means no clear call, values can overlap the other calls; inactive means mostly above about 0.92. This is one part of the list.

Assay: chemical genetic growth profiling, strain panel (AID 1159580);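 further: tested at 20 µM; growth read once vehicle control cultures reached saturation at 30 °C; 1 = growth at the plate median or of vehicle wells; lower values mean less growth of the strain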
Details: growth OD

Measured: normalized growth

CC[C@H]1CN2CCC1C[C@@H]2[C@@H](O)c1ccnc2ccc(OC)cc12 (some centres not stated)
inactive: S. cerevisiae deletion strains, locus YAL013W, strain DEP1, active compounds read low 0.997 | S. cerevisiae deletion strains, locus YBR021W, strain FUR4, active compounds read low 0.996 | S. cerevisiae deletion strains, locus YBR229C, strain ROT2, active compounds read low 0.992 | S. cerevisiae deletion strains, locus YCL029C, strain bik1, active compounds read low 1.01 | S. cerevisiae deletion strains, locus YDL035C, strain GPR1, active compounds read low 0.995 | S. cerevisiae deletion strains, locus YDL074C, strain BRE1, active compounds read low 1.01 | S. cerevisiae deletion strains, locus YDL101C, strain DUN1, active compounds read low 0.995 | S. cerevisiae deletion strains, locus YDL134C, strain PPH21, active compounds read low 1.01 | S. cerevisiae deletion strains, locus YDL185W, strain tfp1, active compounds read low 1.01 | S. cerevisiae deletion strains, locus YDL192W, strain arf1, active compounds read low 1.01 | S. cerevisiae deletion strains, locus YDR101C, strain arx1, active compounds read low 1 | S. cerevisiae deletion strains, locus YDR150W, strain NUM1, active compounds read low 1.01 | S. cerevisiae deletion strains, locus YDR162C, strain NBP2, active compounds read low 1 | S. cerevisiae deletion strains, locus YDR318W, strain mcm21, active compounds read low 1.02 | S. cerevisiae deletion strains, locus YDR388W, active compounds read low 1.01 | S. cerevisiae deletion strains, locus YDR502C, strain sam2, active compounds read low 1.04 | S. cerevisiae deletion strains, locus YEL061C, strain CIN8, active compounds read low 1.01 | S. cerevisiae deletion strains, locus YER110C, active compounds read low 1.01 | S. cerevisiae deletion strains, locus YER155C, strain BEM2, active compounds read low 1.01 | S. cerevisiae deletion strains, locus YER167W, strain BCK2, active compounds read low 1 | S. cerevisiae deletion strains, locus YGL078C, strain dbp3, active compounds read low 1.01 | S. cerevisiae deletion strains, locus YGL086W, strain mad1, active compounds read low 1 | S. cerevisiae deletion strains, locus YGL248W, strain PDE1, active compounds read low 0.997 | S. cerevisiae deletion strains, locus YGR078C, strain PAC10, active compounds read low 1 | S. cerevisiae deletion strains, locus YGR135W, strain pre9, active compounds read low 1.01 | S. cerevisiae deletion strains, locus YGR229C, strain SMI1, active compounds read low 0.977 | S. cerevisiae deletion strains, locus YGR252W, strain gcn5, active compounds read low 0.994 | S. cerevisiae deletion strains, locus YHR030C, strain SLT2, active compounds read low 1.01 and 1.04 | S. cerevisiae deletion strains, locus YHR079C, strain IRE1 (second series), active compounds read low 1.01 | S. cerevisiae deletion strains, locus YHR079C, strain IRE1, active compounds read low 1.02 | S. cerevisiae deletion strains, locus YHR094C, strain hxt1, active compounds read low 1.01 | S. cerevisiae deletion strains, locus YHR129C, strain ARP1, active compounds read low 1.01 | S. cerevisiae deletion strains, locus YHR200W, strain rpn10, active compounds read low 1.02 | S. cerevisiae deletion strains, locus YIL066C, strain RNR3, active compounds read low 1 | S. cerevisiae deletion strains, locus YIL073C, strain SPO22, active compounds read low 1.03 | S. cerevisiae deletion strains, locus YIL125W, strain kgd1, active compounds read low 1 | S. cerevisiae deletion strains, locus YIR030C, strain dcg1, active compounds read low 1.01 | S. cerevisiae deletion strains, locus YJL095W, strain BCK1, active compounds read low 1.01 and 1.02 | S. cerevisiae deletion strains, locus YJL134W, strain LCB3, active compounds read low 0.997 | S. cerevisiae deletion strains, locus YJL168C, strain set2, active compounds read low 1.01 | S. cerevisiae deletion strains, locus YJL187C, strain SWE1 (second series), active compounds read low 0.999 | S. cerevisiae deletion strains, locus YJR043C, strain POL32, active compounds read low 1.01 | S. cerevisiae deletion strains, locus YJR066W, strain TOR1, active compounds read low 0.956 | S. cerevisiae deletion strains, locus YJR075W, strain HOC1, active compounds read low 1 | S. cerevisiae deletion strains, locus YKL009W, strain mrt4, active compounds read low 1.08 | S. cerevisiae deletion strains, locus YKL068W, active compounds read low 1.01 | S. cerevisiae deletion strains, locus YKL085W, strain MDH1 (second series), active compounds read low 1.03 | S. cerevisiae deletion strains, locus YKL085W, strain MDH1, active compounds read low 1.03 | S. cerevisiae deletion strains, locus YKL190W, strain CNB1, active compounds read low 1.01 | S. cerevisiae deletion strains, locus YKR001C, strain vps1, active compounds read low 1.02 | S. cerevisiae deletion strains, locus YLR039C, strain RIC1, active compounds read low 1.01 | S. cerevisiae deletion strains, locus YLR058C, strain SHM2, active compounds read low 1 | S. cerevisiae deletion strains, locus YLR102C, strain apc9, active compounds read low 1.01 | S. cerevisiae deletion strains, locus YLR113W, strain HOG1, active compounds read low 1.02 | S. cerevisiae deletion strains, locus YLR262C, strain YPT6, active compounds read low 0.988 | S. cerevisiae deletion strains, locus YLR268W, strain sec22, active compounds read low 1.02 | S. cerevisiae deletion strains, locus YLR330W, strain CHS5, active compounds read low 1 | S. cerevisiae deletion strains, locus YLR342W, strain FKS1 (second series), active compounds read low 0.983 | S. cerevisiae deletion strains, locus YLR371W, strain rom2, active compounds read low 1.01 | S. cerevisiae deletion strains, locus YLR418C, strain cdc73, active compounds read low 1.01 | S. cerevisiae deletion strains, locus YML016C, strain PPZ1, active compounds read low 1 | S. cerevisiae deletion strains, locus YML032C, strain rad52, active compounds read low 1.01 | S. cerevisiae deletion strains, locus YML124C, strain tub3, active compounds read low 1.01 | S. cerevisiae deletion strains, locus YMR078C, strain ctf18, active compounds read low 1.03 | S. cerevisiae deletion strains, locus YMR223W, strain ubp8, active compounds read low 0.996 | S. cerevisiae deletion strains, locus YMR263W, strain SAP30, active compounds read low 1.02 | S. cerevisiae deletion strains, locus YMR307W, strain GAS1, active compounds read low 0.95 | S. cerevisiae deletion strains, locus YNL067W, strain RPL9B, active compounds read low 1.01 | S. cerevisiae deletion strains, locus YNL128W, strain TEP1, active compounds read low 1.01 | S. cerevisiae deletion strains, locus YNL153C, strain GIM3, active compounds read low 1 | S. cerevisiae deletion strains, locus YNL183C, strain NPR1, active compounds read low 0.942 | S. cerevisiae deletion strains, locus YNL233W, strain BNI4, active compounds read low 1 | S. cerevisiae deletion strains, locus YNL250W, strain rad50, active compounds read low 1.01 | S. cerevisiae deletion strains, locus YNL271C, strain bni1, active compounds read low 1.01 | S. cerevisiae deletion strains, locus YNL298W, strain CLA4, active compounds read low 1.01 | S. cerevisiae deletion strains, locus YNL307C, strain MCK1, active compounds read low 1.01 | S. cerevisiae deletion strains, locus YNL322C, strain KRE1, active compounds read low 1 | S. cerevisiae deletion strains, locus YNR052C, strain pop2, active compounds read low 1.02 | S. cerevisiae deletion strains, locus YOL006C, strain TOP1, active compounds read low 1.02 | S. cerevisiae deletion strains, locus YOL012C, strain htz1 0.815 | S. cerevisiae deletion strains, locus YOL147C, strain pex11, active compounds read low 1.01 | S. cerevisiae deletion strains, locus YOR061W, strain CKA2, active compounds read low 1.01 | S. cerevisiae deletion strains, locus YOR069W, strain VPS5, active compounds read low 0.998 | S. cerevisiae deletion strains, locus YOR136W, strain idh2, active compounds read low 1.02 | S. cerevisiae deletion strains, locus YOR144C, strain elg1, active compounds read low 1.01 | S. cerevisiae deletion strains, locus YOR184W, strain ser1, active compounds read low 1.01 | S. cerevisiae deletion strains, locus YOR231W, strain MKK1, active compounds read low 1.03 | S. cerevisiae deletion strains, locus YOR316C, strain cot1, active compounds read low 1.01 | S. cerevisiae deletion strains, locus YPL055C, strain LGE1, active compounds read low 0.993 | S. cerevisiae deletion strains, locus YPL241C, strain CIN2, active compounds read low 0.997 | S. cerevisiae deletion strains, locus YPL256C, strain CLN2, active compounds read low 1.02 | S. cerevisiae deletion strains, locus YPR119W, strain clb2, active compounds read low 1.01 | S. cerevisiae deletion strains, locus YPR141C, strain kar3, active compounds read low 1.01 | S. cerevisiae deletion strains, locus YPR163C, strain tif3, active compounds read low 1.02 | S. cerevisiae deletion strains, locus YPR167C, strain met16, active compounds read low 1.01 | S. cerevisiae deletion strains, strain wtn01, active compounds read low 1.03 | S. cerevisiae strains, strain wild type, active compounds read low 0.999
